CRE-bla Fsk – Cell signaling CRE-BLA (Fsk stim); CHO CRE-bla reporter (cAMP response element driving beta-lactamase), forskolin EC10, beta-lactamase ratio; Potency, µM (highest dose often 38.2 µM), inactives show at the top dose activity change, negative = inhibition, most hits filed as activators; 71,000 compounds, 2.5% hits; AID 662, 2007; active = well fitted activation curve with a large enough effect in the signal ratio, with a control signal flat, not every such curve was filed as active; inconclusive = small, poorly fitted or top-dose-only effect, or effect the other way, or a change in a side signal; the % refers to the signal ratio; note: % of control where 0% means no effect
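CHO CRE-bla cells, overnight plating in Opti-MEM with 0.5% dialyzed FBS; cpd titration + EC10 NKH 477, 3 h 37 °C; CCF4 2 h RT; ex 405/em 460 vs 530 ratio → %Activity, AC50.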
Hsp90 Hop PPI – qHTS Assay for Disrupters of an Hsp90 Co-Chaperone Interaction. AlphaScreen TPR2A-His6 binding biotin-Hsp90 C-terminal peptide. Potency, µM (titrated, usually from 57 µM), inactives show top-dose activity change, negative = inhibition. 71,000 compounds, 0.44% hits. AID 595, 2007; active = well fitted curve in either direction with a large enough effect; inconclusive = small, poorly fitted or top-dose-only effect, or another doubt; note: % is set by controls: 0 for no effect and ±100 for the full control effect
IkB sig inh – IkB Signaling; ABC-DLBCL IkBa-CBG/CBR dual luciferase ratio, 4 h; response scale: scaled: untreated 0%, proteasome inhibitor 100%; 110,000 compounds, 0.04% hits; Potency, µM (titrated, usually from 57.1 µM), inactives show at the top dose IkBa stabilization activation; AID 445, 2006; active = well fitted curve in the direction sought with a large enough effect in the signal ratio, not every such curve was filed as active; inconclusive = small, poorly fitted or top-dose-only effect, or a change in a side signal; the % refers to the signal ratio;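 note: the direction sought is a rising ratio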
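Luminescence ratio of IκBα-fused green versus native red beetle luciferase in OCI-Ly3 cells, 4 h post-doxycycline with compound; red signal alone, scaled from basal (0%) to zero light (-100%), flagged nonspecific or cytotoxic effects.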
TSHR agonist – qHTS Assay for Agonists of the Thyroid Stimulating Hormone Receptor. Potency, µM (series often up to 57.1 µM), inactives show at the highest dose activation, usual class: activators. Thyrotropin receptor (Homo sapiens), P16473. 73,000 compounds, 0.48% hits. HEK293-CNG-TSHR cells (CNG channel as cAMP sensor), membrane potential dye, cAMP; active = well fitted activation curve with a large enough effect in the main read-out, with a control signal flat, not every such curve was filed as active; inconclusive = small, poorly fitted or top-dose-only effect, or a change in a side signal; inactive = no such curve, though single readings can be large or run the other way; % of control where 0% means no effect;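 note: the control signal comes from parental cells without the receptor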
Target sequence (P16473 whole entry, looked up): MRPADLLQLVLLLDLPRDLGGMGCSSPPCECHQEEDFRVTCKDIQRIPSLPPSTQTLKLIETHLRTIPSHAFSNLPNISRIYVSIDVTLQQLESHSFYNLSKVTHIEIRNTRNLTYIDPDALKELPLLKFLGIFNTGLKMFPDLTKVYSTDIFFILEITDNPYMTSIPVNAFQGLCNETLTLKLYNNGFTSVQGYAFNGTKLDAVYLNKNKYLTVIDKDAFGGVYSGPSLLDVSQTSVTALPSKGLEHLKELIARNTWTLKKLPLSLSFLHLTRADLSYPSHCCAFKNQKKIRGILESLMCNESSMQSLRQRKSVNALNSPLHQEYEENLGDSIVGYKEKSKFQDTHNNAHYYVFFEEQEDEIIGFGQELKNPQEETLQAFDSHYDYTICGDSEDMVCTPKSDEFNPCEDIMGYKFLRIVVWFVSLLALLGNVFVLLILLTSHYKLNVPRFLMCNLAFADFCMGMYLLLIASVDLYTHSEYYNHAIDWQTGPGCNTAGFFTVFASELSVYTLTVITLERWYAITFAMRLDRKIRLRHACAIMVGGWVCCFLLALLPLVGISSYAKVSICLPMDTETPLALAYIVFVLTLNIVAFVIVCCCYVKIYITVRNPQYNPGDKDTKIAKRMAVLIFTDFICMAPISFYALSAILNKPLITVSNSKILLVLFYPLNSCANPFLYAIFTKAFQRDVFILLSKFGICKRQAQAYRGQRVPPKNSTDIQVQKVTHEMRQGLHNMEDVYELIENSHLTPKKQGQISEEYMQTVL
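cAMP rise detected as CNG-channel membrane depolarization by fluorescent dye (emission 590 nm), 30 min after compound, following 60 min dye loading containing 100 uM RO 20-1724 at room temperature. Cells: TSHR/CNG HEK 293, with parental CNG HEK 293 as control.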
HEK293 cAMP cs – qHTS Assay for Agonists of the Thyroid Stimulating Hormone Receptor: Activators of Intracellular cAMP Concentrations in Parental HEK 293; parental HEK293 CNG cAMP sensor, membrane potential fluorescence; 73,000 compounds, 2.5% hits; AID 938, 2007; Potency, µM (titrated, usually from 57.1 µM), without a hit: at the highest dose activation, most hits filed as activators; active = well fitted activation curve with a large enough effect; inconclusive = small, poorly fitted or top-dose-only effect; inactive = no such curve, though single readings can be large or run the other way; note: % of control where 0% means no effect; nearly all actives have a fitted effect of over 55% in size
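Parental HEK 293 cells stably expressing a modified CNG channel (no TSHR) report cAMP rise as membrane depolarization. Membrane potential dye with 100 uM RO 20-1724 was loaded for 60 min at room temperature, then compound added for 30 min; fluorescence read at 590 nm.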
The depositor's hits bear a star; u = inconclusive; x = no result shown; [ ] = another dose, or the depositor's remark. In the library only some 3.5% were active in any assay of this set; here they are far more common. Potency is the fitted concentration of half-maximal effect.

SMILES | CRE-bla Fsk | Hsp90 Hop PPI | IkB sig inh | TSHR agonist | HEK293 cAMP cs
O=C(Nc1ccc2nc(-c3cccs3)[nH]c2c1)c1ccco1 | 5µM* | -7% | 2% | 12% | 10%
O=C(c1cn(-c2ccccc2)nc1-c1ccccc1)N1CCOCC1 | -3% | -4% | 5% | 8% | -6%
N#CCCn1c(=O)c(CCc2ccccc2)nc2cnc(OCc3ccccc3)nc21 | 4% | 2% | 4%[11.4 µM] | u | 4µM*
COc1ccc(-c2nnc(SCC(=O)c3cc(C)n(Cc4cccs4)c3C)o2)cc1 | -16% | -5% | 0% | u | u
Cn1c(=O)c2c(SC3CCCC3)nc(CC(C)(C)C)nc2n(C)c1=O | -2% | -1% | 0% | -1% | -5%
CCCc1nc(SCC(=O)N2CCN(c3ccccc3)CC2)c2c(=O)n(C)c(=O)n(C)c2n1 | -10% | -3% | 2% | 7% | 2%
COc1ccc(OC)c(C2/C(=C(\O)c3c(C)nc4ccccn34)C(=O)C(=O)N2CCCN(C)C)c1 (stereo not drawn) | 4µM* | -4% | -2% | -11% | 3%
O=C(O)CCN1C(=S)CSC1=S | -10%[7.6 µM] | -2%[11 µM] | u | -8%[11.4 µM] | 8%[11.4 µM]
N#CC1=C(N)Oc2c(ccc3cccnc23)C1c1cccnc1 (stereo not drawn) | u | 32µM* | u | 3% | 9%
COc1ccc(S(=O)(=O)NCCC(=O)NC2CCCCCCC2)cc1 | -5% | 0% | 1% | -1% | 0%
Cc1ccc(S(=O)(=O)Nc2ccccc2C(=O)O)c(C)c1 | x | x | x | 2% | -3%
O=c1cnc2cnc(OCc3ccccc3)nc2n1CCc1ccccc1 | u | -2% | -1%[11.4 µM] | u | u
Cc1ccc(-c2nnn(CC(=O)N(CC(=O)NC(C)C)c3cnc4ccccc4c3)n2)o1 | 6% | -4% | 7% | 8% | 4%
O=C(NC1CCCCCC1)c1cc(S(=O)(=O)N2CCOCC2)ccc1N1CCCCC1 | -19% | 0% | u | u | 25µM*
C=Cc1c(C)c2cc3[nH]c(cc4nc(cc5nc(cc1[nH]2)C(C)=C5CCC(=O)O)C(CCC(=O)O)=C4C)c(C)c3C=C | 20% | u | -7% | -6% | -12%
COc1cccc(-c2nn(C)c3sc(C(=O)NCc4ccco4)cc23)c1 | 13µM* | 4% | u | 21% | 9%
Sc1ccc2ccccc2c1CNCc1ccccc1 | -16%[7.6 µM] | -9%[11 µM] | 2%[11.4 µM] | -2%[11.4 µM] | 6%[11.4 µM]
CCCc1nc(SC2CCCC2)c2c(=O)n(C)c(=O)n(C)c2n1 | 2.5µM* | 11% | 1% | 1%[11.4 µM] | 3%
COc1cccc(-c2nc(NCc3ccccc3OC)c3ccccc3n2)c1 | -13% | u | 2%[11.4 µM] | x | -7%
Cc1cccc2cc(C#N)c(NCCNS(=O)(=O)c3ccc4c(c3)OCCO4)nc12 | 13µM* | 25% | u | 11% | 7%
COC(=O)c1c(C#N)c(N)nc2c1CCCC2 | 10µM* | -5% | -2% | 9% | 0%
CCC(C)n1c(-c2cccs2)nc2nc3ccccc3nc21 (stereo not drawn) | 10µM* | 11% | -1% | 6% | 16%
CCNc1ccc(S(=O)(=O)C(F)(F)F)cc1NC(=O)C12CCC(CC1)C2 | 5% | 0% | 1% | u | 16µM*
COc1ccc(CNc2ncncc2-c2cccc(NS(C)(=O)=O)c2)c(OC)c1 | u | -3% | -1%[11.4 µM] | u | u
Cc1cc(S(=O)(=O)NCCN(C)C)c(C)s1 | 13µM* | -1% | -2% | 8% | 5%
SMILES | CRE-bla Fsk | Hsp90 Hop PPI | IkB sig inh | TSHR agonist | HEK293 cAMP cs
CCCC1C(C#N)=C(N)Oc2cc(C)n(C)c(=O)c21 (stereo not drawn) | 13µM* | u | 2% | 0% | 4%
C[C@@H]1O[C@H](O[C@@H]2\C=C/C=C\C=C/C=C\C[C@H](C)OC(=O)/C=C\[C@H]3O[C@@H]3C[C@H](O)C[C@]3(O)C[C@@H](O)[C@@H](C(=O)O)[C@H](C2)O3)[C@@H](O)[C@H](N)[C@@H]1O (stereo in doubt) | 5%[17.1 µM] | -4%[26 µM] | 1%[25.6 µM] | 8%[25.6 µM] | 3%[25.6 µM]
Cc1c(C(=O)OCC(=O)c2c(N)n(CC(C)C)c(=O)n(C)c2=O)oc2ccccc12 | u | 4% | u | u | u
COc1ccc(NC(=O)N2CC3(CCN(C(=O)c4cccc(F)c4)CC3)C2)cc1 | 3% | -2% | 1%[11.4 µM] | 1% | 24%
CCOC(=O)c1c(NC(=O)COc2ccc(Cl)cc2C)sc(C(C)=O)c1C | x | x | -1% | x | x
O=C(NCCCN1CCN(c2ccc(F)cc2)CC1)c1ccc2nc(Cc3ccccc3)oc2c1 | x | x | 4% | x | x
CCN1C(=O)[C@H]2[C@H]3[C@H](O)[C@H](O)C/C(=N/OC[C@@H]4O[C@H](c5ccccc5)C=C[C@@H]4Oc4ccc(OC)cc4)[C@@H]3CC[C@@H]2C1=O | x | x | x | -1%[11.4 µM] | -5%[11.4 µM]
CC(C)Cc1nc2oc3c(N4CCN(CCO)CC4)ncnc3c2c2c1CCCC2 | 2µM* | -3% | 3% | u | 16µM*
COc1cccc(Nc2ncc3nc(C)c(=O)n(CCC#N)c3n2)c1 | 10µM* | -5% | -7%[11.4 µM] | 4% | 15%
CN(CCc1ccccn1)c1ccc2c(c1)C(=O)c1ccccc1-2 | 5%[7.6 µM] | u | -1%[11.4 µM] | u | -31%[11.4 µM]
Cc1ccc(SCCNS(=O)(=O)c2ccc3c(c2)OCCO3)cc1 | u | 4% | 5% | x | 13%
CC(=O)N1CCN(c2ccccc2NC(=O)c2cc(Br)ccc2Cl)CC1 | 13% | -7% | 9% | u | 32µM*
CCOc1ccc(OCC)c(NC(=O)CSc2nc3c(c(=O)n(C)c(=O)n3C)n2C(C)C)c1 | 4µM* | -4% | u | u | u
CCC(Sc1nc(C)cc(=O)[nH]1)C(=O)Nc1nnc(C)s1 (stereo not drawn) | -2% | -6% | 0% | -1% | 0%
NC(=O)c1ccccc1NC(=O)CS(=O)(=O)Cc1ccccc1 | 13µM* | -6% | -3% | 5% | 12%
COc1ccc(Cl)cc1NC(=O)C1CSC(c2ccncc2)=N1 (stereo not drawn) | 3.2µM* | -1% | -4% | 10% | 13%
CN(C)c1ncc2nc(-c3ccc(F)cc3)c(=O)n(CCC#N)c2n1 | 1.6µM* | -3% | 1%[11.4 µM] | x | 6%
CCC(C)Nc1nc2c(c(=O)[nH]c(=O)n2C)n1CCC(C)C (stereo not drawn) | 10µM* | -7% | 0% | u | u
CCN(CC)COC(=S)S | 12%[7.6 µM] | 0%[11 µM] | 2%[11.4 µM] | -6%[11.4 µM] | 2%[11.4 µM]
O=S1(=O)c2cccc3cccc(c23)N1Cc1nnc(-c2ccccc2Br)o1 | 3.2µM* | 18% | u | u | u
O=C(N/N=C1/C[C@@H](O)[C@@H](O)[C@@H]2[C@@H]3C(=O)N(C[C@@H]4CCCO4)C(=O)[C@H]3CC[C@@H]12)OCc1ccccc1 | x | x | x | -3%[11.4 µM] | 2%[11.4 µM]
CCCc1cc(C(=O)Nc2sc(C(C)=O)c(C)c2C(=O)OCC)no1 | 0.63µM* | -1%[2.3 µM] | 0% | -1% | 5%
CN1CCN(c2ncc3nc(CCc4ccccc4)c(=O)n(C)c3n2)CC1 | 9% | -2% | -2%[11.4 µM] | u | u
O=C1c2ccccc2C(Nc2ccc(F)c(Cl)c2)N1c1ccccn1 (stereo not drawn) | 5% | -3%[2.3 µM] | u | 20µM* | 13%

Source: PubChem BioAssay
